# Test results as given in article PMC7862700, “An all-to-all approach to the identification of sequence-specific readers for epigenetic DNA modifications on cytosine”.
# How the values were obtained:
# Test in all cases: DAPPL (digital affinity profiling via proximity ligation, sequencing); 10 mM Tris-HCl pH 7.5, 50 mM NaCl, 1 mM DTT, 4% glycerol, room temperature, 30 min; GST-TFs on glutathione beads, 16-mer random dsDNA library, 0.1% formaldehyde crosslink after washing; high values mean tight binding
# [1] = molecular target: T1, FLI1 (Homo sapiens, UniProt Q01543 1-452); details: protein: recombinant; tags: N-terminal GST; dsDNA, one strand shown
# T1 sequence: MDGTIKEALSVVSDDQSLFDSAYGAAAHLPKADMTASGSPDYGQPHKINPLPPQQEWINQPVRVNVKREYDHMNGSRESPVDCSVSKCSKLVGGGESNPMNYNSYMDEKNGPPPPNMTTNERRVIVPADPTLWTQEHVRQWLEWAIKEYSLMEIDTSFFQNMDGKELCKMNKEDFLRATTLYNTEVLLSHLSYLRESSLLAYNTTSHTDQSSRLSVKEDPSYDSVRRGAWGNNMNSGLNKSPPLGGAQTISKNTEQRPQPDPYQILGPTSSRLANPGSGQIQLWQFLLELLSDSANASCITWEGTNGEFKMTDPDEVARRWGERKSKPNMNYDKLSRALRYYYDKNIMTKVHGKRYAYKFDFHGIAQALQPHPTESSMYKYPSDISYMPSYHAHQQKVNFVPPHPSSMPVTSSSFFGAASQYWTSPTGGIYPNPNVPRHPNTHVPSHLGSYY
# Method in brief: (§1)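 Sequencing on an Illumina NextSeq500 followed washing, crosslinking with 0.1% formaldehyde, proximity ligation (BsaI/T4 ligase, 1 h, 37 °C) and PCR amplification of pools that had been incubated for 30 min at room temperature with 200 nmole of a random double-stranded 16-mer DNA library in Tris/NaCl/DTT/glycerol buffer. Each pool held DNA-barcoded human transcription factors, expressed in yeast as GST fusions and captured on glutathione beads, plus a tag-only sample. Binding signal is a hexamer's read frequency for a factor divided by its frequency in the tag-only sample.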
# [2] = molecular target: T2, ELK1 (Homo sapiens, UniProt P19419 1-428); details: protein: recombinant; tags: N-terminal GST; dsDNA, one strand shown
# T2 sequence: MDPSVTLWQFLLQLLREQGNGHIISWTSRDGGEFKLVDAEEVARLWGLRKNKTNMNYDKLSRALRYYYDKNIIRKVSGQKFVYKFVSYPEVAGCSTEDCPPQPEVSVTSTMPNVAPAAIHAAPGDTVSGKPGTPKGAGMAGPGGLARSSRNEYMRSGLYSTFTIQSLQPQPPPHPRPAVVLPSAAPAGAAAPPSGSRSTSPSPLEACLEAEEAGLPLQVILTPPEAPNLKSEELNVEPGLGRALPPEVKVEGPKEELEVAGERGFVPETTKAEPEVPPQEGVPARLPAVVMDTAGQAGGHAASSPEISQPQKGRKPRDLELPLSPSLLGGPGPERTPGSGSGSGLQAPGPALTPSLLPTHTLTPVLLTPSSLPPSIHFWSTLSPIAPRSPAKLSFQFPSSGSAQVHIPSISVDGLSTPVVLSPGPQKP
# Method in brief: as §1
# [3] = molecular target: T3, GABPA (Homo sapiens, UniProt Q06546 1-454); details: protein: recombinant; tags: N-terminal GST; dsDNA, one strand shown
# T3 sequence: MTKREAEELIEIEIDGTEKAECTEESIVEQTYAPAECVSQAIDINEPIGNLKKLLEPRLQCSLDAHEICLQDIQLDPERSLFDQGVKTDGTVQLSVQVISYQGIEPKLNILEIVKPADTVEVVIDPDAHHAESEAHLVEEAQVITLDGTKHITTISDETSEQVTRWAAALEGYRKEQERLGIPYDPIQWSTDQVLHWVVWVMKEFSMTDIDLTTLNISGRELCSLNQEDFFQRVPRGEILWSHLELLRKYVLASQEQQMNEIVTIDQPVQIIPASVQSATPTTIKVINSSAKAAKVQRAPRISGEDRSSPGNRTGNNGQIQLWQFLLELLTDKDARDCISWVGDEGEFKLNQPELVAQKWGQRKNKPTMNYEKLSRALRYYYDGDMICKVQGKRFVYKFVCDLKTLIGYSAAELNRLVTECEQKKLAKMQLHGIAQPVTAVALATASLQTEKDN
# Method in brief: as §1
# [4] = molecular target: T4, ERG (Homo sapiens, UniProt P11308 1-479); details: protein: recombinant; tags: N-terminal GST; dsDNA, one strand shown
# T4 sequence: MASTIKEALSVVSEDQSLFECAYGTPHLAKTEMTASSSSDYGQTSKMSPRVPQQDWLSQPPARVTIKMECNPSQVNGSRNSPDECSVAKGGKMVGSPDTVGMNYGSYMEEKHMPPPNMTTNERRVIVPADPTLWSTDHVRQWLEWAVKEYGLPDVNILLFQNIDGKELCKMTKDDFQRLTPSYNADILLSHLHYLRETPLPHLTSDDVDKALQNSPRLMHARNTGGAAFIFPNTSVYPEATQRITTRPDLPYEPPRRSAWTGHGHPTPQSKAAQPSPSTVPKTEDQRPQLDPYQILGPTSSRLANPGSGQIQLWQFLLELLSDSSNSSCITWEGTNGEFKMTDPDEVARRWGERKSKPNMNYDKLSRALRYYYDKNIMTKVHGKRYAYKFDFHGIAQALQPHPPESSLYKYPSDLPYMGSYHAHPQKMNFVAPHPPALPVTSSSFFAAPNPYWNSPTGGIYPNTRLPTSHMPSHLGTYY
# Method in brief: as §1
# [5] = molecular target: ELF1 (Homo sapiens, UniProt P32519 1-619); details: protein: recombinant; tags: N-terminal GST; dsDNA, one strand shown
# Chain of ELF1 (P32519 whole entry): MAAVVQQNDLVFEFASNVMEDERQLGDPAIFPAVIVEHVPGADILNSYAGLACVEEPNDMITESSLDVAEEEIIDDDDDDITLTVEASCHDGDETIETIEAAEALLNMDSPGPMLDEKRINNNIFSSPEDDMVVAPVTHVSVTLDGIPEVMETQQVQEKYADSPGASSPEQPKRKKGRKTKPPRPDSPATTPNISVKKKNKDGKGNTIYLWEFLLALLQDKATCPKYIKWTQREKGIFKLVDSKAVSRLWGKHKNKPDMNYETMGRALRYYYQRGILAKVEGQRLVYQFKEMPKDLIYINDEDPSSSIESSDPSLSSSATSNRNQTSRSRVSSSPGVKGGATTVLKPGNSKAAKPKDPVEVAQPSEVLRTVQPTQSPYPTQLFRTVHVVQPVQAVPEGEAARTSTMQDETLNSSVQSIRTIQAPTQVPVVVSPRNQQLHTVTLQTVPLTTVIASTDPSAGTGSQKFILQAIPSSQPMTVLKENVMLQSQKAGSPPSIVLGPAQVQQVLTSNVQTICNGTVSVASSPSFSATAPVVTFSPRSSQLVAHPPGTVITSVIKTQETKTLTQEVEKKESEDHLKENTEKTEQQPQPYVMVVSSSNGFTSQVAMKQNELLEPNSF
# Method in brief: as §1
# [6] = molecular target: T5, EHF (Homo sapiens, UniProt Q9NZC4 1-300); details: protein: recombinant; tags: N-terminal GST; dsDNA, one strand shown
# T5 sequence: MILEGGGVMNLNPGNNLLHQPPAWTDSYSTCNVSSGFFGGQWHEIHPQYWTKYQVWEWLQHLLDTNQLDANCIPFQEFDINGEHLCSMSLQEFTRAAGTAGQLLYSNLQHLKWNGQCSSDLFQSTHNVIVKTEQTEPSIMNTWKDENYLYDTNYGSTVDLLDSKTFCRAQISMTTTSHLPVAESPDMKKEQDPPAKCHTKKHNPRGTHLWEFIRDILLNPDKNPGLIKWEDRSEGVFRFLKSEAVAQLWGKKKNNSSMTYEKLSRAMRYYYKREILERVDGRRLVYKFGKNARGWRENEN
# Method in brief: as §1
# [7] = molecular target: SPI1 (Homo sapiens, UniProt P17947 1-270); details: protein: recombinant; tags: N-terminal GST; dsDNA, one strand shown
# Method in brief: as §1
# [8] = molecular target: SPIB (Homo sapiens, UniProt Q01892 1-262); details: protein: recombinant; tags: N-terminal GST; dsDNA, one strand shown
# Chain of SPIB (Q01892 whole entry): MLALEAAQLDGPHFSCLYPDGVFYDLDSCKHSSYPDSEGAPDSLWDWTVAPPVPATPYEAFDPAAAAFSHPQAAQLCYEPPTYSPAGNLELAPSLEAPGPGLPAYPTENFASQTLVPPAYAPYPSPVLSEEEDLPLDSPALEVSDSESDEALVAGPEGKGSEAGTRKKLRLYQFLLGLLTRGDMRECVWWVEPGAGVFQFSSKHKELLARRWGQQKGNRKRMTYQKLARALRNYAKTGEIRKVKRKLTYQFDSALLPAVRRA
# Method in brief: as §1
# [9] = molecular target: T6, ELK3 (Homo sapiens, UniProt P41970 1-407); details: protein: recombinant; tags: N-terminal GST; dsDNA, one strand shown
# T6 sequence: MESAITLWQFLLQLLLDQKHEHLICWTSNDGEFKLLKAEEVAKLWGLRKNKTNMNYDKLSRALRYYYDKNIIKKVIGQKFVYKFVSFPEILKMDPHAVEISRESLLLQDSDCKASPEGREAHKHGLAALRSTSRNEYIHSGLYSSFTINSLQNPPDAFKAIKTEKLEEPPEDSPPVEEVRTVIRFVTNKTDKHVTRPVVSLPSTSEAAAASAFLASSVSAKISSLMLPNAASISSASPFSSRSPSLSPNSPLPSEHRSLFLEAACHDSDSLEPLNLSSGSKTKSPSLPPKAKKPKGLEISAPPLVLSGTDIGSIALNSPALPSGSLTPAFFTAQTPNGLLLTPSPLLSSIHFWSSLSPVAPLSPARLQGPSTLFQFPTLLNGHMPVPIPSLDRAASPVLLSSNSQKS
# Method in brief: as §1
# [10] = molecular target: T7, FEV (Homo sapiens, UniProt Q99581 1-238); details: protein: recombinant; tags: N-terminal GST; dsDNA, one strand shown
# T7 sequence: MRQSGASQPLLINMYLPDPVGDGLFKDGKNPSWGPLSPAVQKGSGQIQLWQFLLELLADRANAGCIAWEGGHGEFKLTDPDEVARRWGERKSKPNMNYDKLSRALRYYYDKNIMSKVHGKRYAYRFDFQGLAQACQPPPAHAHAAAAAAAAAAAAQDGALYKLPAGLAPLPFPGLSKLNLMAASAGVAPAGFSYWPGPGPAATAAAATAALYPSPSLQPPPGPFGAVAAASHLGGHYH
# Method in brief: as §1
# [11] = molecular target: ETV5 (Homo sapiens, UniProt P41161 1-510); details: protein: recombinant; tags: N-terminal GST; dsDNA, one strand shown
# Chain of ETV5 (P41161 whole entry): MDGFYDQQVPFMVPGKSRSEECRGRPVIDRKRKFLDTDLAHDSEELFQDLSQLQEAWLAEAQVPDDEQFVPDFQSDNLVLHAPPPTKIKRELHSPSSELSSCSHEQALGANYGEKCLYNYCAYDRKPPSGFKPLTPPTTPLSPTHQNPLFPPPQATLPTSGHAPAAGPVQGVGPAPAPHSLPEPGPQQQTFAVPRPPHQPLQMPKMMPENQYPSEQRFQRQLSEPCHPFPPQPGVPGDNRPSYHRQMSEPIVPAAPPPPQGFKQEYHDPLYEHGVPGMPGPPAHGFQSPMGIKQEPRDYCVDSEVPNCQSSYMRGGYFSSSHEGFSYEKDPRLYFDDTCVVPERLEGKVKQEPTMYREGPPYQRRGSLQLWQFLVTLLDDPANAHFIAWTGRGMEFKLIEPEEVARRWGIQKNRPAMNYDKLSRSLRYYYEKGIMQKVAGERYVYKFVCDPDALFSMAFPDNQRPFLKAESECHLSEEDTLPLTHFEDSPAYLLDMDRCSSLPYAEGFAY
# Method in brief: as §1
# [12] = molecular target: HSF1 (Homo sapiens, UniProt Q00613 1-529); details: protein: recombinant; tags: N-terminal GST; chain copies: 3; dsDNA, one strand shown
# Chain of HSF1 (Q00613 whole entry): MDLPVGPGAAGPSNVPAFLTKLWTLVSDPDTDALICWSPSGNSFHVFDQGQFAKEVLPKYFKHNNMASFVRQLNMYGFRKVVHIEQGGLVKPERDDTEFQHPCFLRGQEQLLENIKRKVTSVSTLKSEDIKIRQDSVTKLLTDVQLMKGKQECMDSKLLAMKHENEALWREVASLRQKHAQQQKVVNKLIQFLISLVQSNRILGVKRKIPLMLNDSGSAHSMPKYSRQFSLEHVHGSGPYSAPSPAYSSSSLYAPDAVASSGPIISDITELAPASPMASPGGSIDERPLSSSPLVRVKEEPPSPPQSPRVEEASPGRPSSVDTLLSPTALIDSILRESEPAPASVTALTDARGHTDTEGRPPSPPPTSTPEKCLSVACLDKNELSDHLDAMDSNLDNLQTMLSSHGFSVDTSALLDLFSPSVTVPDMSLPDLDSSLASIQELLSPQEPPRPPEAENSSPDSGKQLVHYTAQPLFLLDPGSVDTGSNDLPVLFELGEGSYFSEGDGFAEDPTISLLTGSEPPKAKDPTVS
# Method in brief: as §1
# [13] = molecular target: T8, SPIC (Homo sapiens, UniProt Q8N5J4 1-248); details: protein: recombinant; tags: N-terminal GST; dsDNA, one strand shown
# T8 sequence: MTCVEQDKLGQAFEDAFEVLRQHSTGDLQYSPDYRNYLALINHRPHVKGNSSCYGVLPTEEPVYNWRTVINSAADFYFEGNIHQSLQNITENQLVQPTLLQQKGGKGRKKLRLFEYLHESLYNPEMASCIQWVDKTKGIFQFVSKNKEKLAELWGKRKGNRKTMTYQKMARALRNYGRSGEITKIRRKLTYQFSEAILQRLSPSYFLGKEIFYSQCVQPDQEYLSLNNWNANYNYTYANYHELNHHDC
# Method in brief: as §1
# [14] = molecular target: ELF4 (Homo sapiens, UniProt Q99607 1-663); details: protein: recombinant; tags: N-terminal GST; dsDNA, one strand shown
# Chain of ELF4 (Q99607 whole entry): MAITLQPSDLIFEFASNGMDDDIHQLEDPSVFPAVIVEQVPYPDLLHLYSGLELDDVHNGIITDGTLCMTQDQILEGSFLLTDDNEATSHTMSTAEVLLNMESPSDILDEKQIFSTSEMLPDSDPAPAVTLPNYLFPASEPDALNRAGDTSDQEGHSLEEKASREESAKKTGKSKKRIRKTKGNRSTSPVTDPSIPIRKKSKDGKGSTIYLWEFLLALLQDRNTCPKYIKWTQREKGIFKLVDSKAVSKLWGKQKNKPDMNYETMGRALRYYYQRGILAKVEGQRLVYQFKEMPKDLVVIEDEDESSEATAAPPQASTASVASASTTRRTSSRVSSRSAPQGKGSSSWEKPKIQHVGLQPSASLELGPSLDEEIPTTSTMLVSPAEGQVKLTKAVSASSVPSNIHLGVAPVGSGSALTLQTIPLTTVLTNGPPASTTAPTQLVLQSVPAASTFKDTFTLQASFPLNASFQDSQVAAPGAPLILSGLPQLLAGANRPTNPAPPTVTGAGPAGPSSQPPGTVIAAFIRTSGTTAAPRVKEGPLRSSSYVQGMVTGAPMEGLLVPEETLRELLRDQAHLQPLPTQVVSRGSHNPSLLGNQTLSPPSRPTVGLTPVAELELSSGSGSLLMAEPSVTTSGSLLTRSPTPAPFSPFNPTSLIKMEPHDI
# Method in brief: as §1
# [15] = molecular target: T9, ELK4 (Homo sapiens, UniProt P28324-2 1-405); details: protein: recombinant; tags: N-terminal GST; dsDNA, one strand shown
# T9 sequence: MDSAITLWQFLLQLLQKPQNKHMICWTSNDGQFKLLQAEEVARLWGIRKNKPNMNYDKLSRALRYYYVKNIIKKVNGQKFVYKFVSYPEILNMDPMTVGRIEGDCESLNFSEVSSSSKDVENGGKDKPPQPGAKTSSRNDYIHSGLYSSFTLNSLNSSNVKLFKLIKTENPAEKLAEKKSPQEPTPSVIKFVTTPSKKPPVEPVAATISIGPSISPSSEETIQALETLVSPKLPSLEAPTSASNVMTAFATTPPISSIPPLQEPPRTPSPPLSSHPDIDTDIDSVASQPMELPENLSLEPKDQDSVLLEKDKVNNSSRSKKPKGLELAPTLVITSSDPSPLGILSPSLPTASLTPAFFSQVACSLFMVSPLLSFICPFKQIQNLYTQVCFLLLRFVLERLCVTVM
# Method in brief: as §1
# [16] = molecular target: T10, ETV2 (Homo sapiens, UniProt O00321 1-342); details: protein: recombinant; tags: N-terminal GST; dsDNA, one strand shown
# T10 sequence: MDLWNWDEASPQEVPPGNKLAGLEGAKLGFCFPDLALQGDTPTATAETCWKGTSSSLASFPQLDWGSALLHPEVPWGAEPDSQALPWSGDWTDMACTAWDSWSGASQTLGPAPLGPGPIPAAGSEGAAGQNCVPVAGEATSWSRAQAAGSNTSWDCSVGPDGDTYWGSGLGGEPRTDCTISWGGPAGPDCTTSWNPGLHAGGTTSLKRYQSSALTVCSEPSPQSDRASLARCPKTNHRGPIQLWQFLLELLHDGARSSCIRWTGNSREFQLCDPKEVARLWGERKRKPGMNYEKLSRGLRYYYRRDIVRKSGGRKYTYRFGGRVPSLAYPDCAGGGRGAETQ
# Method in brief: as §1
# [17] = molecular target: T11, ELF3 (Homo sapiens, UniProt P78545 1-371); details: protein: recombinant; tags: N-terminal GST; dsDNA, one strand shown
# T11 sequence: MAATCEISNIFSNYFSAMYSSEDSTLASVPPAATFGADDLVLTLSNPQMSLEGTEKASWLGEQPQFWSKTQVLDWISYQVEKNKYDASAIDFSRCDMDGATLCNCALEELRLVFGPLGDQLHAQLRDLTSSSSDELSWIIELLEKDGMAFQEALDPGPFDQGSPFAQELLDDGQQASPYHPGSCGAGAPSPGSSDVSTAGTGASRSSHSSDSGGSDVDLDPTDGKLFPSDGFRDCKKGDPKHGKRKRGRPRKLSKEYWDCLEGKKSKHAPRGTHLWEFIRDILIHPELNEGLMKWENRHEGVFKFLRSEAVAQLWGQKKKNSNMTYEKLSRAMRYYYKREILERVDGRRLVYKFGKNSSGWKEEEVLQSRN
# Method in brief: as §1
# [18] = molecular target: CRX (Homo sapiens, UniProt O43186 1-299); details: protein: recombinant; tags: N-terminal GST; dsDNA, one strand shown
# Chain of CRX (O43186 whole entry): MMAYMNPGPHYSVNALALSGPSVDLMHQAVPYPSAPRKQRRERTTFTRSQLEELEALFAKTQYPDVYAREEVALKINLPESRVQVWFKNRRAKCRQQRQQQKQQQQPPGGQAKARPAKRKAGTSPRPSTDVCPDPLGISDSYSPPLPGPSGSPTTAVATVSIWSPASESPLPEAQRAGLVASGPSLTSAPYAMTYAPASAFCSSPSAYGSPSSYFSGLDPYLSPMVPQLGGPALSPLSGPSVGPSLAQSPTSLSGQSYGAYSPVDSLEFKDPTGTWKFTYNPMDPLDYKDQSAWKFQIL
# Method in brief: as §1
# [19] = molecular target: ETV1 (Homo sapiens, UniProt P50549 1-477); details: protein: recombinant; tags: N-terminal GST; dsDNA, one strand shown
# Chain of ETV1 (P50549 whole entry): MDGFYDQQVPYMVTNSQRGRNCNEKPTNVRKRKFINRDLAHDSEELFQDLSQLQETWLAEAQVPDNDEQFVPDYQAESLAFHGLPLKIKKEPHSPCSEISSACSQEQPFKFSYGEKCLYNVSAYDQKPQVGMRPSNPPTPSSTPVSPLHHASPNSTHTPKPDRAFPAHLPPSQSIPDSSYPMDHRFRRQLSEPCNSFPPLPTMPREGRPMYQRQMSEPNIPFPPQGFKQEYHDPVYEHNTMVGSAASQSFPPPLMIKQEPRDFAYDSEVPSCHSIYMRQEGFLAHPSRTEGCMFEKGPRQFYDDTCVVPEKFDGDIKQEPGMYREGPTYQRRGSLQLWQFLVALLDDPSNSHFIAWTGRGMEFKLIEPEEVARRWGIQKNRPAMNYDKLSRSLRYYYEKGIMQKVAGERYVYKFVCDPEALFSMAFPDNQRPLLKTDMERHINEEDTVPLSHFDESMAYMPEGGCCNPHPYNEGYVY
# Method in brief: as §1
sequence,measurement,setting,value
TTACAC,binding signal,[1],"1.28 fold enrichment (6-mer frequency, TF over GST control)"
same,binding signal,[2],"1.26 fold enrichment (6-mer frequency, TF over GST control)"
same,binding signal,[3],"1.18 fold enrichment (6-mer frequency, TF over GST control)"
same,binding signal,[4],"1.27 fold enrichment (6-mer frequency, TF over GST control)"
same,binding signal,[5],"1.3 fold enrichment (6-mer frequency, TF over GST control)"
same,binding signal,[6],"1.39 fold enrichment (6-mer frequency, TF over GST control)"
same,binding signal,[7],"1.13 fold enrichment (6-mer frequency, TF over GST control)"
same,binding signal,[8],"1.21 fold enrichment (6-mer frequency, TF over GST control)"
same,binding signal,[9],"1.31 fold enrichment (6-mer frequency, TF over GST control)"
same,binding signal,[10],"1.24 fold enrichment (6-mer frequency, TF over GST control)"
same,binding signal,[11],"1.23 fold enrichment (6-mer frequency, TF over GST control)"
same,binding signal,[12],"1.35 fold enrichment (6-mer frequency, TF over GST control)"
same,binding signal,[13],"1.17 fold enrichment (6-mer frequency, TF over GST control)"
same,binding signal,[14],"1.21 fold enrichment (6-mer frequency, TF over GST control)"
same,binding signal,[15],"1.25 fold enrichment (6-mer frequency, TF over GST control)"
same,binding signal,[16],"1.16 fold enrichment (6-mer frequency, TF over GST control)"
same,binding signal,[17],"1.2 fold enrichment (6-mer frequency, TF over GST control)"
same,binding signal,[18],"1.73 fold enrichment (6-mer frequency, TF over GST control)"
same,binding signal,[19],"1.27 fold enrichment (6-mer frequency, TF over GST control)"
